Compounds with a hit are over-represented: about 3.7% of the library has one in this group of screens.
miR-21 act: qHTS Assay for Modulators of miRNAs and/orActivators of miR-21; HeLa miR-21 FLuc reporter, luciferase, 48 h; Potency, µM (top dose mostly 38.3 µM), for inactives: at the top dose activity change, positive = activation, usual class: activators; 340,000 tested, under 10 active;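 further: % of control where 0% means no effect; miR-21 action dims this reporter so a rising signal means less miR-21 action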
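HeLa miR-21-FLuc reporter line, endogenous miR-21; 2000 cells/well in DMEM/10% FBS; compound titration up to ~40uM final, 48 h, 37 degree Celsius; luciferase detection reagent, 15 min lysis, CCD luminescence.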
A549 tox: Nrf2 qHTS screen for inhibitors: counterscreen for cytotoxicity. A549 ARE-Fluc cells, CellTiter-Fluor viability, 18-24 h. Potency, µM (highest dose often 46 µM), without a hit: at the highest dose activity change, negative = cytotoxicity, actives largely listed as inhibitors. 0.16% of 390,000 active; further: potency means the concentration at half of the fitted maximal effect; on the % scale 0 is the no-effect control and ±100 the full control effect
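Cytotoxicity counterscreen: CellTiter-Fluor fluorescence was measured in A549 ARE_Fluc cells after 18-24 h of compound exposure in a concentration series. The subsequent BugLite luminescent read reports ARE-luciferase activity.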
Nrf2 activator: qHTS of Nrf2 Activators | AREc32 ARE-luciferase reporter (MCF7-derived line), luminescence, 24 h | Potency, µM (top dose mostly 46.1 µM), without a hit: at the highest dose activation, most hits filed as activators | 0.31% of 410,000 active | AID 624171, 2012; further: potency means the concentration at half of the fitted maximal effect; % of control where 0% means no effect; nearly all actives have a fitted effect of over 65% in size
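ARE activation measured as luciferase luminescence (Steady-Glo, 30 min RT) in AREc32_Fluc cells after 24 hr compound exposure at 37 deg C, 5% CO2; cells seeded overnight at 1000/well in OPTI-MEM, 5% FBS.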
TCR act: Activators of T cell receptors: qHTS campaign; Potency, µM (doses to about 9.22 µM), for inactives: top-dose activation of IL-2 secretion, hits mostly activators; primary human leukocytes, anti-CD3, IL-2 HTRF, 48 h; 330,000 tested, under 10 active; AID 504894, 2011; further: % of control where 0% means no effect
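Primary human leukocytes incubated 48 hr with anti-CD3 beads plus compound, without co-stimulation. Secreted IL-2 measured by HTRF (europium cryptate/d2 anti-IL-2 pair, 320 nm excitation, 665 nm emission).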
Nrf2 block: Nrf2 qHTS screen for inhibitors. A549 ARE-Fluc reporter, luciferase luminescence, 18-24 h. Potency, µM (top dose mostly 46 µM), for the others: at the top dose activity change, negative = inhibition, hits mostly inhibitors. 2.1% of 360,000 active. AID 504444, 2011; further: potency means the concentration at half of the fitted maximal effect; on the % scale 0 is the no-effect control and ±100 the full control effect; nearly all actives have a fitted effect of over 60% in size
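Nrf2 function is reported as luminescence of an ARE-controlled luciferase in A549 cells. Compounds were tested at several concentrations, and a CellTiter-Fluor read on the same wells flagged cytotoxicity.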
ClpP mod: qHTS Assay for Activators of ClpP; purified B. subtilis ClpP, FRET peptide cleavage, 20 min; Potency, µM (highest dose often 57.5 µM), inactives show top-dose activity change, negative = active; 1.9% of 340,000 active; AID 651965, 2013; active means well fitted falling curve with a large enough effect; inconclusive means small, poorly fitted or top-dose-only effect; inactive means no such curve, though single readings can be large or run the other way; further: potency means the concentration at half of the fitted maximal effect; the source files actives as falling curves though it sought activators and does not explain the sign; nearly all actives have a fitted effect of over 65% in size
Target sequence (P80244 whole entry, looked up): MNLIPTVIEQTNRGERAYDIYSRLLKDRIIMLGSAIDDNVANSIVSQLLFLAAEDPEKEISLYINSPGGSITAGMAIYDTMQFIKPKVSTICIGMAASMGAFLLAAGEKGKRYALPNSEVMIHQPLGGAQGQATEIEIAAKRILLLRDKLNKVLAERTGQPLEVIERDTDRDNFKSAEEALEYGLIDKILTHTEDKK
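Buffer: 100 mM Tris/HCl pH8, 100 mM KCl, 0.05% low protease BSA, 2.5% glycerol, 0.01% Tween-20. ClpP 10 microg/mL final; 20 min RT; delta FRET normalized to ADEP and DMSO controls.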
An asterisk follows results filed as active; ? = inconclusive; / = no result given; [ ] = dose if it differs, or a comment. Unless noted, the call rests on the fitted dose curve; in most records, active means well fitted curve in the direction sought with a large enough effect; inconclusive means small, poorly fitted or top-dose-only effect, or another doubt; inactive means no such curve, though single readings can be large; an effect the other way counts as inactive or inconclusive.

SMILES	miR-21 act	A549 tox	Nrf2 activator	TCR act	Nrf2 block	ClpP mod
CCOc1ccc(CCNC(=O)c2nc(-c3cccc(F)c3)n3c2CCCCC3)cc1OCC	-1.5%	?	0.0%	/	20.6µM*	-0.5%
CC(C)Cn1c(=O)c2c(nc3n2CCCN3Cc2ccccc2)n(C)c1=O	3.3%	6.6%	2.6%	1.5%	11.6µM*	0.4%
Cc1oc2cc3oc(=O)c(CC(=O)NCc4ccccc4)c(C)c3cc2c1C	-0.6%	4.6%	0.5%	/	5.9%	-5.1%
O=C(CSc1nc2ccc([N+](=O)[O-])cc2[nH]1)NC1CCCCCC1	26.8%	?	2.4%	-0.5%[46.1 µM]	13µM*	-2.4%
c1coc(-c2nnc3n2C2(CCCC2)Cc2ccccc2-3)c1	-8.2%	-16.4%	-0.5%	/	/	?
CCCNC(=O)c1oc2ccc3c(c2c1C)C(=O)CC(C)(C)O3	-37.4%	-1.9%	2.1%	0.2%	?	28.2µM*
COc1ccccc1N(C(=O)CCl)c1cn(C(C)=O)c2ccccc12	?	-1.5%	?	1.9%	23.1µM*	-0.1%
Cc1ccc(NC(=O)CCN2C(=O)c3cccc4cccc(c34)C2=O)cc1	3.0%	0.2%	7.4%	1.3%	?	/
COc1cc2c(cc1NC(=O)COc1ccc3ccccc3c1)oc1ccccc12	3.3%	-2.6%	0.0%	3.3%	5.8%	3.16µM*
Cc1cc(NC(=O)CN2C(=O)NC(CC(C)C)C2=O)ccc1Br (stereo unspecified)	/	-10.0%	2.9%	64.3%	?	-1.6%
O=[N+]([O-])c1cc(CN2CCN(c3ccccc3)CC2)c(O)c2ncccc12	26.9%	?	-1.2%[9.22 µM]	4.6%	2.59µM*	/
CCCOC(=O)c1c(NC(=O)C2c3ccccc3Oc3ccccc32)sc2c1CCCC2	-5.6%	?	-0.8%	/	?	12.6µM*
Cn1c(=O)n(/N=C/c2ccccc2)c2ccccc21	-20.8%	10.7%	11.2µM*	8.1%[46.1 µM]	3.5%	-1.0%
CCc1ccc(NC(=O)CC2C(=O)N(c3ccc(Cl)cc3)C(=O)N2C2CCCC2)cc1 (stereo unspecified)	-7.4%	?	0.7%	/	?	4.0%
Cc1ccc(Cn2ccn(CC(=O)Nc3c(C)cc(C)cc3C)c(=O)c2=O)cc1	0.6%	-18.3%	-0.5%	/	-16.0%	-2.8%
O=C1/C(=C\c2ccc(Br)o2)Cc2ccccc21	-29.0%	0.6%	11.2µM*	?	?	1.2%
Cc1cc(C)c(OCC(=O)Nc2cccc(-c3nc4ncccc4o3)c2)c(Br)c1	-8.0%	-2.0%	1.1%	/	?	-15.5%
CN(C)S(=O)(=O)c1cccc(NC(=O)CSc2nc3ccccc3n2-c2ccccc2)c1	12.3%	?	2.1%	3.0%[46.1 µM]	18.4µM*	-3.3%
O=C(CCCN1C(=O)/C(=C/c2ccc3c(c2)OCO3)SC1=S)Nc1ccc(C(=O)O)cc1	-1.9%	2.5%	-1.8%	1.9%	10.3µM*	0.5%
CCN(CC(=O)NCc1cccs1)S(=O)(=O)c1ccccc1Cl	/	2.2%	0.0%	/	2.3%	-0.3%
COC(=O)C1=C(C)NC2=C(C(=O)CCC2)C1c1cn(Cc2ccc(Cl)cc2Cl)nc1-c1ccccc1 (stereo unspecified)	0.6%	?	-0.6%	11.1%	25.9µM*	17.8µM*
Cc1cc(C)cc(NC(=S)N(CCN(C)C)C(C)c2cccnc2)c1 (stereo unspecified)	0.2%	8.8%	-0.1%	-9.9%	-19.2%	/
COc1cccc(CNC(=O)CSC2=Nc3ccccc3C3=NC(C(C)C)C(=O)N23)c1 (stereo unspecified)	-3.0%	-3.7%	0.1%	/	/	?
Cc1nc([N+](=O)[O-])c(Br)n1CC(=O)c1ccc(Br)cc1	?	16.4µM*	13.6%	-2.0%	23.1µM*	-3.9%

Screening data: PubChem, National Center for Advancing Translational Sciences (NCATS)
